# Screens as filed in PubChem.
# Many of the other results were omitted from the sample, so hits are more common in it than they were.
# Shiga inhibitor = Shiga toxin inhibition; Vero cells, Shiga toxin protein synthesis inhibition reporter; inhibition, % at 38.7 µM; 9.2% of 290,000 active; AID 2315; in the data active = inhibition mostly above about 28%, no sharp cut-off; inactive = mostly below about 43%; also: 0% is about no effect
# LASV entry inh = blocks Lassa virus binding to or entry into cells. Potency, µM (titrated, usually from 37.9 µM), inactives show at the top dose activity change, negative = inhibition, usual class: inhibitors. 1.2% of 300,000 active. AID 540256. Lassa virus pseudotype entry inhibition, cell reporter; calls by dose curve; tested in HEK293 cells; also: potency is read from the fitted curve at half-maximal effect; % is scaled to controls: 0 for no effect and ±100 for the full control effect; nearly all actives have a fitted effect of over 50% in size
# Cycloheximide cs = counter-screen for Shiga toxin inhibitors: cycloheximide protein synthesis inhibition. cell reporter, cycloheximide protein synthesis inhibition counterscreen. max response, %. 12% of 300,000 active. AID 2314; in the data active = max response mostly above about 13%, no sharp cut-off; inactive = mostly below about 14%; also: read at 38.3 µM for the half of the compounds with a filed dose; 0% is about no effect
# VACV Venus inh = vaccinia inhibition (Venus reporter); Vaccinia virus Venus reporter expression, fluorescence; Potency, µM (highest dose often 36.5 µM), for inactives: at the top dose activity change, negative = inhibition, most hits filed as inhibitors; 0.46% of 330,000 active; calls by dose curve; tested in A549 cells; also: potency is read from the fitted curve at half-maximal effect; % is scaled to controls: 0 for no effect and ±100 for the full control effect; nearly all actives have a fitted effect of over 30% in size
# VACV mCherry inh = vaccinia inhibition (mCherry reporter). Vaccinia virus mCherry reporter infection, fluorescence. Potency, µM (series often up to 36.5 µM), inactives show at the highest dose activity change, negative = inhibition, hits mostly inhibitors. 0.63% of 310,000 active. AID 720579; calls by dose curve; tested in A549 cells; also: potency is read from the fitted curve at half-maximal effect; % is scaled to controls: 0 for no effect and ±100 for the full control effect; nearly all actives have a fitted effect of over 35% in size
# Marburg entry inh = Marburg virus entry inhibition; 1.8% of 300,000 active; AID 540276; Marburg virus pseudotyped entry inhibition, cell reporter; Potency, µM (titrated, usually from 37.8 µM), without a hit: at the top dose activity change, negative = inhibition, actives largely listed as inhibitors; calls by dose curve; tested in HEK293 cells; also: potency is read from the fitted curve at half-maximal effect; % is scaled to controls: 0 for no effect and ±100 for the full control effect
# An asterisk follows results filed as active; i = inactive; ? = inconclusive; . = no result shown; [ ] = dose if it differs, or a comment.
SMILES,Shiga inhibitor,LASV entry inh,Cycloheximide cs,VACV Venus inh,VACV mCherry inh,Marburg entry inh
CCc1c(C)nc(SCC(=O)NNC(=O)c2ccco2)[nH]c1=O,39*,.,30*,.,.,.
O=C(c1cc2c(c(-c3cccc(-c4ccncc4)c3)n1)[C@@H](CCO)N(C(=O)c1ccc3c(c1)OCO3)C2)N1CCOCC1,.,.,.,6%,-5%,.
COC(=O)c1cccc(NC2=NS(=O)(=O)c3ccccc32)c1,.,20%[46.1 µM],.,-2%,-16%,.
COc1ccccc1N1CCN(C(=O)CSc2ccccc2)CC1,65*,-3%,27*,-22%,.,-5%
COc1ccc(-c2csc(N(CCCN(C)C)C(=O)c3ccccc3F)n2)cc1,-13,.,-3,.,.,.
CN(C)c1ccc(/C=C/c2ccc3ncccc3c2)cc1,.,.,.,-5%,27%,.
O=C(N/N=C\c1c[nH]c2ccccc12)c1ccc(O)cc1,63*,29%[46.1 µM],39*,-9%,i,?
C=C1C(=O)O[C@@H]2C[C@@H](C)[C@@H]3C=CC(=O)[C@@]3(C)[C@@H](OC(C)=O)[C@H]12,-11,.,-8,7.9µM*,11µM*,.
CC(=O)Cc1nsc(NC(=O)c2ccc(Br)o2)n1,32,13%,-3,4%,-10%,-3%
O=Cc1cn(CCCOc2ccccc2)c2ccccc12,51*,11%,55*,-12%,-15%,?
CCc1ccc(C(=O)NC(C(=O)NCC2CCCO2)C(C)C)cc1 (stereo not given),-4,?,-2,-19%,-14%,-8%[46.1 µM]
CCc1ccc(NC(=O)CC2C(=O)N(c3ccc(OC)cc3)C(=O)N2Cc2cccs2)cc1 (stereo not given),.,1%[46.1 µM],.,-7%,-4%,.
COC(=O)c1cnc(Oc2ccc(NC(=O)NC(=O)c3c(OC)cccc3OC)cc2)cc1C(F)(F)F,9,?,-1,?,?,1.6µM*
COc1ccc(Cl)cc1C(=O)O/N=C(\N)c1ccncc1,57*,-4%,10,-6%,-4%,5%
Cc1ccccc1CSCC(=O)NCCSc1ccccn1,33,.,22*,-5%,-11%,12%[46.1 µM]
O=C(O)CCS(=O)(=O)c1nc(-c2cccs2)cc(C(F)(F)F)n1,-22,-14%,-4,.,.,-11%
c1ccc2c(c1)[IH]c1ccccc1-2,.,.,.,11µM*,?,.
CCOC(=O)Cn1nc(/C=C/c2ccc(C(C)C)cc2)ccc1=O,33,?,9.7*,-13%,.,?
O=C(C1CCCN(S(=O)(=O)c2cccc3nsnc23)C1)N1CCN(c2ccccc2)CC1 (stereo not given),.,?,.,-13%,-17%,?
Oc1ccccc1C=NNc1nc2ccccc2s1,.,?,.,-29%,?,?
Cc1cc(C(=O)N/N=C/c2cc(Br)ccc2OC(=O)c2ccccc2Cl)n[nH]1,29,10µM*,12,?,6.3µM*,10µM*
Cc1ccc(/C=C/C(=O)c2ccccc(=O)c2O)cc1C,77*,?,51*,-23%,?,16µM*
CC(C)CN(CCNC(=O)CCN1N=C(c2ccccc2)CCC1=O)CC(C)C,.,?,.,-10%,-5%,.
O=C(N/N=C(\CC(=O)c1cccs1)C(F)(F)F)c1ccncc1,10,?,-1,14%,?,?
COc1ccc(NC(=O)N2CCCC2C(=O)NCc2ccc(C)cc2)cc1 (stereo not given),12,-9%[46.1 µM],2,-13%,-5%,-3%[46.1 µM]
SMILES,Shiga inhibitor,LASV entry inh,Cycloheximide cs,VACV Venus inh,VACV mCherry inh,Marburg entry inh
COc1ccc(-c2nnc(SCc3ccccc3F)o2)cc1OC,52*,0%,21,-26%,.,-18%
O=C(N/N=C/c1cccnc1)c1ccc([N+](=O)[O-])cc1Cl,35,2%,10,-2%,-11%,-8%
C[C@H]1CN([C@@H](C)CO)S(=O)(=O)c2ccc(Br)cc2O[C@H]1CN(C)C(=O)c1cccc(F)c1,.,.,.,-11%,-13%,.
O=C1C(Cl)=C(NCCN2CCCCC2)C(=O)c2ccccc21,49*,.,54*,.,.,.
O=C(Nc1ccccc1)Nc1ccccc1,93*,.,48*,-6%,-13%,.
Cc1ccccc1C(=O)c1c[nH]c(C(=O)NCCc2ccccn2)c1,13,-1%,12,-15%,i,14%[46.1 µM]
O=C(Nc1ccc(C(=O)N2CCCC2)cc1)c1ccccc1,.,.,.,-2%,0%,.
c1ccc(C2=NN(c3ccccc3)CC2)cc1,114*,.,61*,.,.,.
